The panel holds about 79,000 compounds, 15% with a hit somewhere; the sample as a whole holds those more often. Values without a mark were called inactive. Active and inactive are the calls of the source. Cut-off read from the data, not from the text of the source: active = growth inhibition above about 70%; inactive = the rest.
Legend:
[1] = NCI Yeast Anticancer Drug Screen. Data for the rad50 strain (AID 155);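 note: 0% = growth of vehicle-only cultures of the same strain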; conditions: S. cerevisiae rad50 strain growth inhibition; at 50.0 µM; active compounds read high
Outline: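 Relative growth inhibition (compound vs vehicle) was measured in yeast with a defined repair-gene alteration.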

[2] = NCI Yeast Anticancer Drug Screen. Data for the mec2-1 strain (AID 157); conditions: S. cerevisiae mec2-1 strain, at 50.0 µM, active compounds read high
Outline: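 Using mec2-1 yeast: add compound, measure growth, express inhibition versus vehicle-treated cultures.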

[3] = NCI Yeast Anticancer Drug Screen. Data for the sgs1 mgt1 strain (AID 161);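 note: 0% = growth of cultures given vehicle only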; conditions: S. cerevisiae sgs1 mgt1 strain, at 50.0 µM, active compounds read high
Outline: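 Compounds are added to genetically altered yeast, and growth is compared with cultures given vehicle alone to give percent inhibition.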

[4] = NCI Yeast Anticancer Drug Screen. Data for the cln2 rad14 strain (AID 165);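 note: 0% = growth equal to vehicle treated cultures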; conditions: S. cerevisiae cln2 rad14 strain, at 50.0 µM, active compounds read high
Outline: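 Yeast strain cln2 rad14, bearing defects in cell cycle control and DNA repair, serves as the test system; values reflect growth inhibition compared with vehicle.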

[5] = NCI Yeast Anticancer Drug Screen. Data for the bub3 strain (AID 167); conditions: S. cerevisiae bub3 mutant strain, at 50.0 µM, active compounds read high
Outline: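 Screening used yeast with an engineered genetic alteration affecting cell cycle control. Compound-exposed cultures were compared with vehicle cultures, and reduced growth was taken as inhibition.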

[6] = NCI Yeast Anticancer Drug Screen. Data for the mlh1 rad18 strain (AID 175); conditions: S. cerevisiae mlh1 rad18 strain growth inhibition; at 50.0 µM; active compounds read high
Outline: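 Steps: expose repair-defective yeast to compound; measure growth; express inhibition against vehicle-treated controls.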

Structure (SMILES) | growth inhibition [1] | growth inhibition [2] | growth inhibition [3] | growth inhibition [4] | growth inhibition [5] | growth inhibition [6]
COc1ccc(-c2nnc(-c3nsc4ccccc34)o2)cc1 | -12.8% | -31.9% | -21.5% | -2.5% | 18.5% | -14.1%
COC(=O)C(/C(=N/N)C(=O)Nc1cc(Cl)ccc1Cl)c1nc2ccc([N+](=O)[O-])cc2[nH]c1=O (configuration not stated) | -10.6% | -13.3% | 7.3% | 10.5% | 13.9% | 15.6%
CCOCCC(O)CC (configuration not stated) | 3.3% | -31.2% | -4.9% | 17.7% | 9.8% | 14%
O=C(Cl)CNS(=O)(=O)c1ccccc1 | 5.45% | 5.1% | 1% | 15.8% | 6.4% | 1.45%
O=C(Nc1nc2ccccc2n1Cc1ccc(Cl)cc1)NC12CC3CC(CC(C3)C1)C2 | 15.8% | -6.45% | 7.2% | -30.6% | 27.5% | -18.6%
N#CC(/C(CCCC(=O)Nc1cccc([N+](=O)[O-])c1)=N/NC(=O)c1cc2ccccc2cc1O)c1ccccc1 (configuration not stated) | 41.4% | 41.4% | -17.2% | 9.4% | 36.8% | 38%
N=C(N)C(N=Nc1ccccc1)C(=N)N (configuration not stated) | -25.4% | -7.45% | -22.1% | -33.5% | -25.5% | -16%
CCOC(=O)c1cccc(C(=O)OCC)n1 | 4.75% | -2.35% | 11.8% | -1.65% | 18.7% | -14.6%
CCOc1ccccc1NC(=O)Nc1cccc(C(F)(F)F)c1 | 68.8% | 60.5% | 76% (active) | 72.3% (active) | 76% (active) | 88.9% (active)
COc1cc(C)c(C#N)c(OC)n1 | 19.4% | -7.8% | 9.9% | 12.9% | 20.2% | 14.8%
NCCCCCC(=O)O | -37.5% | -25.4% | -17.6% | 8.2% | -22% | -8.4%
Oc1ccc2ccc3[nH]cnc3c2c1 | -22.5% | -25.4% | -9% | 2.1% | -8.9% | 0.15%
CC(=O)Nc1cscc1NC(C)=O | -3.8% | -10.7% | 6.05% | -0.2% | 16.9% | -9.5%
COc1ccc(/C=C/C(=O)O)cc1OC | -1.65% | -12% | 11.7% | -1% | 12.3% | -0.65%
O=C(c1ccc(F)cc1)c1cccc(C(=O)c2ccc(F)cc2)n1 | -16.8% | -24% | -29.9% | 8.15% | -3.4% | -36.1%
CCOP(=O)(O)C(c1ccccc1)c1ccccc1 | -2.45% | 7.5% | 3.5% | -10.7% | 5.3% | 6.85%
OC(c1ccccc1)(c1ccccc1)c1ccccc1CNc1ccccc1 | 45.5% | 30.4% | 26.2% | 8% | 19.8% | 49.8%
CCCCCCCCN1COC2CCc3ccccc3C21 (configuration not stated) | 93.5% (active) | 93.8% (active) | 93.8% (active) | 87.6% (active) | 94% (active) | 92.3% (active)
Cc1ccc(NC(=S)N/C=C(\c2ccccc2)S(=O)Cc2ccccc2)c(C)c1 (configuration not stated) | 8% | -22.1% | -8% | 15.7% | 14.1% | 1.8%
Cc1ccc(Cl)cc1NC(=O)Oc1ccc(Cl)cc1C | 23.2% | 9.1% | -7.8% | 8.8% | 15.7% | 3.25%
CC1CNC(=S)N(c2cccc3ccccc23)C1=O (configuration not stated) | -4.8% | -1% | -3.7% | -5% | -9.35% | 4.2%

Structure (SMILES) | growth inhibition [1] | growth inhibition [2] | growth inhibition [3] | growth inhibition [4] | growth inhibition [5] | growth inhibition [6]
O=[N+]([O-])c1ccc(N2CCN=N2)cc1 | -24.2% | -14.6% | -15.2% | 2.35% | -14.2% | -6.75%
CO/N=C1\CC(NC(=O)C(F)(F)F)c2ccsc21 (configuration not stated) | 11.6% | 6.9% | 8% | 13.3% | -2.8% | 38.9%
OC1CCCN(Cc2ccccc2)C1 (configuration not stated) | 9.3% | -15.7% | 8.55% | 4.5% | 11.3% | 7.35%
CC=C1C(C(=O)O)C1C(=O)O (configuration not stated) | 16.9% | 20.8% | -5.2% | -23.2% | 15.3% | -4.4%
C/C(CC(=O)Nc1ccc(Cl)c(Cl)c1)=N/NC(=O)C[n+]1ccccc1 | 16.8% | 5.15% | 7.45% | -19.6% | 5.85% | 29.2%
Cc1nc(-c2ccccc2)nc2c1nc(Cc1ccc(Cl)cc1)n2Nc1ccccc1 | 1.7% | -0.3% | 1.6% | -5.75% | -1.45% | 40.5%
CS(=O)(=O)OCCN1C(=O)CNC1=O | 4.6% | 8.35% | -9.45% | -27.8% | 9.55% | -2.7%
COc1cccc(C2CC(C)(N3CCCC3)Oc3cc4c(cc32)OCO4)c1O (configuration not stated) | 7.5% | 13.9% | 10% | 13.8% | 28.6% | -10.2%
C=C(C)C(O)C(O)C(=C)C (configuration not stated) | -6.35% | -17.8% | -15.6% | -1.7% | 12.9% | -4%
C=CCOc1c(C)cc(C)cc1C | 5.3% | -17.4% | -5.95% | -16.3% | -14.8% | -6.85%
CCOC(=O)C(CCCN=C(N)NC(=O)OCc1ccccc1)NC(=O)C(C(C)C)N1C(=O)c2ccccc2C1=O (configuration not stated) | 93% (active) | 78.5% (active) | 96.2% (active) | 52% | 48.9% | 96% (active)
Cc1nc2ccccc2[nH]1 | 3.8% | -31.1% | -4% | 5.85% | 3.45% | 8.8%
Cc1cc(N(CCC#N)CCC#N)ccc1/C(N=Nc1cccc(Cl)c1)=N/NC(=O)c1cc(Cl)ccc1O | 21% | 4.9% | 26.8% | 10.3% | 33.6% | -59.4%
O=C(CO)c1ccc(-c2ccccc2)cc1 | -8% | -12.4% | -19.1% | -12.7% | 4.95% | 16.2%
C=C1C(=O)O[C@@H]2[C@H]1CC[C@H](C)[C@]1(O)CCC(=O)[C@@]21C | -5.3% | -13.6% | 14.2% | 7.85% | -4.75% | 3%
O=C1c2ccccc2-c2nc(-c3cccnc3)cc3c2c1nc1ccccc13 | 32.7% | 24.4% | 34.4% | 23% | 24.7% | 39%
CCN(C)c1nc(N(C)CC)c2nc(N(C)CC)nc(N(C)CC)c2n1 | 1.95% | -3.4% | 17.8% | 4.5% | -14.5% | -65.1%
Cc1c(C2CCC(=O)C2)c2ccccc2n1C (configuration not stated) | -3.05% | -23.3% | -4.6% | 15.4% | 2.1% | 3.5%
C=CCCC12CCCC(=O)C1Sc1ccc3ccccc3c12 (configuration not stated) | 9.8% | -3.85% | 11.3% | 10.8% | 35.3% | 7.15%
O=C1CCC2CN(C(=O)c3ccccc3)CCC2C1 (configuration not stated) | 8.75% | 7.7% | 21.1% | 3.1% | 16.6% | 22.2%
CN1CN(C(=O)N2CN(C)C(=O)N(C)C2)CN(C)C1=O | -10.8% | -13.6% | -23.6% | 3.45% | -14.2% | -37.4%
